Data as given in PubChem BioAssay (NCI).
Compounds without any hit were thinned out: in the full panel of roughly 83,000, 20% have a hit.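 The test compound was applied at a single concentration to cells in 96-well plates for 48 hours, and percent growth was recorded.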 Activity calls are given as the source filed them. Rule for the calls: active = growth percent below 10; inactive = the rest.

Legend:
Experiment in all cases: NCI-60 one-dose screen, 48 h (100 = growth as untreated, 0 = no growth, -100 = all killed)
Conditions in all cases: 10 µM unless noted
SK-MEL-2 melanoma = tested on: SK-MEL-2 melanoma
EKVX NSCLC = tested on: EKVX NSCLC
SN12C renal = tested on: SN12C renal
UO-31 renal = tested on: UO-31 renal
TK-10 renal = tested on: TK-10 renal
ACHN renal = tested on: ACHN renal
CAKI-1 renal = tested on: CAKI-1 renal
CCRF-CEM leukemia = tested on: CCRF-CEM leukemia
MOLT-4 leukemia = tested on: MOLT-4 leukemia
A498 renal = tested on: A498 renal

Measured: growth

COc1cc(/C=C/C(=O)c2ccc(-n3cc(CN4CCN(c5cc6c(cc5F)c(=O)c(C(=O)O)cn6C5CC5)CC4)nn3)cc2)cc(OC)c1OC
inactive: SK-MEL-2 melanoma 102% | EKVX NSCLC 80.8% | SN12C renal 58.8% | UO-31 renal 65.4% | TK-10 renal 97.8% | ACHN renal 93.4% | CAKI-1 renal 68.7% | CCRF-CEM leukemia 34.6% | MOLT-4 leukemia 80.4%

COc1ccc(CNc2ccc3nc(CCC4CCCCC4)[nH]c3c2)cc1
inactive: SK-MEL-2 melanoma 87% | EKVX NSCLC 79.1% | SN12C renal 68% | UO-31 renal 33.9% | TK-10 renal 86.4% | CAKI-1 renal 72.2% | A498 renal 53.2% | CCRF-CEM leukemia 69.2% | MOLT-4 leukemia 52.9%

Cn1cc(-c2csc(-c3cn(CCO)c4ccc(F)cc34)n2)c2cccnc21
inactive: SK-MEL-2 melanoma 52.2% | EKVX NSCLC 57.4% | SN12C renal 73.2% | UO-31 renal 70.7% | TK-10 renal 47.7% | ACHN renal 69.5% | CAKI-1 renal 78.4% | CCRF-CEM leukemia 44.4% | MOLT-4 leukemia 46.7%

Cc1cc2c(C(C)C)c(O)c(O)c(/C=N/O)c2c(O)c1-c1c(C)cc2c(C(C)C)c(O)c(O)c(/C=N/O)c2c1O
active: SK-MEL-2 melanoma -10.2% | TK-10 renal 0.867% | MOLT-4 leukemia -7.59%
inactive: EKVX NSCLC 27.2% | SN12C renal 43.7% | UO-31 renal 24.7% | CAKI-1 renal 26.6% | A498 renal 57.2% | CCRF-CEM leukemia 10.1%

COc1ccc(C2CC(=O)Oc3c(OC)c4c(c(OC)c32)OCO4)cc1 (configuration not stated)
inactive: SK-MEL-2 melanoma 101% | EKVX NSCLC 101% | SN12C renal 98% | UO-31 renal 84.7% | TK-10 renal 96.4% | CAKI-1 renal 96.8% | A498 renal 88.7% | CCRF-CEM leukemia 88.9% | MOLT-4 leukemia 96.3%

c1ccc2c(-c3cnn4cc(-c5ccc(N6CCNCC6)cc5)cnc34)ccnc2c1
active: SK-MEL-2 melanoma -59.2% | EKVX NSCLC -37.3% | SN12C renal -75.5% | UO-31 renal -93.4% | TK-10 renal -74.8% | CAKI-1 renal -99.6% | A498 renal -87% | CCRF-CEM leukemia -48.2% | MOLT-4 leukemia -28.7%

COC(=O)[C@@H](Cc1c[nH]c2ccccc12)NC[C@@H](O)CN1C(=O)/C(=C\c2cc(OC)c(OC)c(OC)c2)c2ccccc21
active: MOLT-4 leukemia 1.92%
inactive: SK-MEL-2 melanoma 58.1% | EKVX NSCLC 85.7% | SN12C renal 73% | UO-31 renal 58.3% | TK-10 renal 101% | ACHN renal 75.5% | CAKI-1 renal 73.1% | CCRF-CEM leukemia 20.7%

CS(=O)(=O)c1cccc(Nc2ncc3cc(-c4ccccc4Cl)ccc3n2)c1
inactive: EKVX NSCLC 23.9% | SN12C renal 11% | TK-10 renal 19.5%
active: SK-MEL-2 melanoma -25.6% | UO-31 renal -3.98% | ACHN renal 2.93% | CAKI-1 renal 9.3% | CCRF-CEM leukemia 9.21% | MOLT-4 leukemia 5.83%

COc1ccc(C(=O)/C=C/c2ccc(C)cc2)cc1S(N)(=O)=O
inactive: SK-MEL-2 melanoma 87.1% | EKVX NSCLC 81% | UO-31 renal 37.4% | TK-10 renal 73.1% | CAKI-1 renal 73.6% | A498 renal 82.7% | CCRF-CEM leukemia 23.7% | MOLT-4 leukemia 15.9%
active: SN12C renal 6.38%

CN1CCN(Cc2ccc(NC(=O)c3cncc(C#Cc4c(N)ncc5c(F)cccc45)c3)cc2C(F)(F)F)CC1
inactive: EKVX NSCLC 10.6%
active: SK-MEL-2 melanoma -65.4% | SN12C renal -92.6% | UO-31 renal -86.2% | TK-10 renal -95.1% | CAKI-1 renal -70.4% | A498 renal -1.72% | CCRF-CEM leukemia -39.8%

CCOc1ccccc1NC(=O)CCC(=O)OC
inactive: SK-MEL-2 melanoma 121% | EKVX NSCLC 94.3% | SN12C renal 108% | UO-31 renal 81.8% | TK-10 renal 98.7% | ACHN renal 106% | CAKI-1 renal 92.4% | CCRF-CEM leukemia 108% | MOLT-4 leukemia 94.8%

C/C(=N\NC(=O)c1ccc(C(C)(C)C)cc1)c1ccc(O)cc1O
inactive: SK-MEL-2 melanoma 42.8% | EKVX NSCLC 22% | SN12C renal 33.7% | UO-31 renal 16.8% | TK-10 renal 40.5% | CAKI-1 renal 17.1% | A498 renal 42.3% | CCRF-CEM leukemia 14.5% | MOLT-4 leukemia 18.2%

Cc1c(C(=O)C(SC(=S)N2CCOCC2)SC(=S)N2CCOCC2)nnn1-c1ccc([N+](=O)[O-])cc1
inactive: SK-MEL-2 melanoma 106% | EKVX NSCLC 113% | SN12C renal 96.4% | UO-31 renal 74.7% | TK-10 renal 100% | CAKI-1 renal 94.9% | A498 renal 128% | CCRF-CEM leukemia 67.9% | MOLT-4 leukemia 91.1%

COc1ccc(/C=C2/CCc3cc4ccc(OC)cc4[o+]c32)c(O)c1
inactive: SK-MEL-2 melanoma 85.6% | EKVX NSCLC 75.7% | SN12C renal 13.6% | TK-10 renal 135% | CAKI-1 renal 81% | A498 renal 94.9%
active: UO-31 renal -28.7% | CCRF-CEM leukemia 9.94% | MOLT-4 leukemia 0.523%

COc1cccc(NC(=O)c2sc3nc(C)c(C(=O)c4ccccc4)cc3c2N)c1
active: A498 renal -2.09%
inactive: SK-MEL-2 melanoma 93.7% | EKVX NSCLC 69.1% | SN12C renal 94.4% | UO-31 renal 93% | TK-10 renal 102% | CAKI-1 renal 63.2% | CCRF-CEM leukemia 99% | MOLT-4 leukemia 115%

CCN1C(=O)N(CC)C2C1NN=c1s/c(=C\c3ccc(F)cc3)c(=O)n12 (configuration not stated)
active: CCRF-CEM leukemia 4.82%
inactive: SK-MEL-2 melanoma 55.3% | EKVX NSCLC 56.3% | SN12C renal 31.5% | UO-31 renal 41.7% | TK-10 renal 64.8% | CAKI-1 renal 33% | A498 renal 23.4% | MOLT-4 leukemia 14.3%

[2H]C([2H])([2H])Oc1c(F)cccc1/C=C/C(=O)/C=C(O)/C=C/c1cccc(F)c1OC([2H])([2H])[2H]
inactive: SK-MEL-2 melanoma 101% | EKVX NSCLC 107% | SN12C renal 93.4% | UO-31 renal 97.8% | TK-10 renal 114% | CAKI-1 renal 103% | A498 renal 109% | CCRF-CEM leukemia 90.9%

COc1ccc(-c2csc(NC(=O)CSc3nc(C)cc(=O)[nH]3)n2)cc1
inactive: SK-MEL-2 melanoma 103% | EKVX NSCLC 96.1% | SN12C renal 98.2% | UO-31 renal 99% | TK-10 renal 107% | CAKI-1 renal 109% | A498 renal 103% | CCRF-CEM leukemia 106% | MOLT-4 leukemia 110%

CCOC(=O)c1c(NC(=S)Nc2ccc([N+](=O)[O-])cc2)sc2c1CCCCC2
inactive: SK-MEL-2 melanoma 66.6% | EKVX NSCLC 79.2% | SN12C renal 55.7% | UO-31 renal 76.2% | TK-10 renal 85.9% | ACHN renal 84.6% | CAKI-1 renal 79.1% | CCRF-CEM leukemia 64% | MOLT-4 leukemia 72.9%

CN(CCNc1ccc(C(=N)N)cc1)c1ccc(C(=N)N)cc1
inactive: SK-MEL-2 melanoma 90.4% | EKVX NSCLC 84.1% | SN12C renal 39.3% | UO-31 renal 88.3% | TK-10 renal 94.1% | ACHN renal 78.4% | CAKI-1 renal 62% | MOLT-4 leukemia 87.6%
active: CCRF-CEM leukemia 7.18%

O=[N+]([O-])c1ccc(N/N=C\c2cc(Cl)ccc2O)nc1
inactive: SK-MEL-2 melanoma 44.3% | EKVX NSCLC 31% | SN12C renal 39.3% | TK-10 renal 107% | A498 renal 106% | CCRF-CEM leukemia 19.1% | MOLT-4 leukemia 13.8%
active: UO-31 renal 8.96% | CAKI-1 renal -14.1%

COc1cc(OCc2cccc(-c3ccccc3)c2C)cc(OC)c1CN1CCCCC1C(=O)NCCOCCOCCN (configuration not stated)
inactive: SK-MEL-2 melanoma 98.4% | EKVX NSCLC 85.5% | SN12C renal 87.6% | UO-31 renal 79.1% | TK-10 renal 125% | CAKI-1 renal 92.4% | A498 renal 72.9% | MOLT-4 leukemia 38.4%
active: CCRF-CEM leukemia 1%

CCOC(=O)C#Cc1c(CC(=O)OCC)nnn1[C@H]1O[C@@H](CO)[C@@H]2OC(C)(C)O[C@@H]21
inactive: SK-MEL-2 melanoma 101% | EKVX NSCLC 99.5% | SN12C renal 87.1% | UO-31 renal 15.7% | TK-10 renal 48.8% | A498 renal 111% | CCRF-CEM leukemia 11.7% | MOLT-4 leukemia 50.1%
active: CAKI-1 renal -88.4%

CC1=C([Se]CC(OC(=O)[C@@H](CO)NC(=O)OC(C)(C)C)C(=O)NCCCCCC(=O)OCc2ccccc2)C(=O)c2ccccc2C1=O (some centres not stated)
inactive: A498 renal 31.2%
active: SK-MEL-2 melanoma -79.9% | EKVX NSCLC -75.5% | UO-31 renal -99.8% | TK-10 renal -95.8% | ACHN renal -83.3% | CAKI-1 renal -86.5% | CCRF-CEM leukemia -8.88% | MOLT-4 leukemia -21.6%

O=S(=O)(c1ccc(NCSc2nc3ccccc3s2)cc1)c1ccc(NCSc2nc3ccccc3s2)cc1
inactive: SK-MEL-2 melanoma 78.8% | EKVX NSCLC 101% | UO-31 renal 60.2% | TK-10 renal 92.6% | ACHN renal 102% | CAKI-1 renal 95.4% | A498 renal 112% | CCRF-CEM leukemia 71.8% | MOLT-4 leukemia 76.9%

Cc1ccc2nc(/C=C/c3ccc(N(C)C)cc3)cc(C)c2c1
inactive: SK-MEL-2 melanoma 34.8% | EKVX NSCLC 52.4% | SN12C renal 35.6% | UO-31 renal 33.5% | TK-10 renal 43.8% | CAKI-1 renal 18.2% | CCRF-CEM leukemia 17.1% | MOLT-4 leukemia 40%

C=CC(=O)NCc1cccc(Nc2ncc(Br)c(NCCCNC(=O)C3CCC3)n2)c1
active: SK-MEL-2 melanoma -50% | EKVX NSCLC -27.1% | UO-31 renal -9.45% | TK-10 renal -17.4% | CAKI-1 renal -25.3% | A498 renal -59.5% | CCRF-CEM leukemia 1.57% | MOLT-4 leukemia -5.38%

CCCCN(CCC#N)C(N)=O
inactive: SK-MEL-2 melanoma 104% | EKVX NSCLC 101% | UO-31 renal 98.4% | TK-10 renal 98.9% | ACHN renal 97.7% | CAKI-1 renal 82.7% | A498 renal 89.6% | CCRF-CEM leukemia 96.7% | MOLT-4 leukemia 107%

COc1cc(C)cc(-c2c(-c3cc(N4CC(O)C4)nc(-c4cccnc4)n3)cnn2C)c1
inactive: SK-MEL-2 melanoma 113% | EKVX NSCLC 91.7% | UO-31 renal 76.7% | TK-10 renal 99.5% | ACHN renal 66.5% | CAKI-1 renal 94.5% | A498 renal 72.8% | CCRF-CEM leukemia 78.9% | MOLT-4 leukemia 94.6%
